# LMNA splice mod = modulators of lamin A splicing; HeLa LMNA splicing GFP/RFP minigene ratio, 48 h; Potency, µM (titrated, usually from 46.1 µM), for inactives: at the highest dose ratio change, negative = inhibition, actives largely listed as inhibitors; hit rate 0.01% among 200,000; active = well fitted inhibition curve with a large enough effect in the signal ratio, with a control signal flat, not every such curve was filed as active; inconclusive = small, poorly fitted or top-dose-only effect, or effect the other way, or a change in a side signal; the % refers to the signal ratio; also: potency is read from the fitted curve at half-maximal effect
#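 Read-out is the ratio of GFP to DsRed2 object intensity, acquired by 488 nm laser-scanning cytometry on HeLa lamin A-EGFP minigene reporter cells. Compound incubation 48 hrs at 37 °C in Opti-MEM with 2% FBS; DMSO 0.5% final.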
# ALDH1A1 inh = blocks purified human ALDH1A1 activity | Potency, µM (titrated, usually from 75.3 µM), for the others: at the top dose activity, negative = inhibition, hits mostly inhibitors | Purified ALDH1A1, NADH fluorescence, propionaldehyde substrate | AID 1030 | hit rate 7.3% among 220,000;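 also: potency is read from the fitted curve at half-maximal effect; plate controls were no enzyme wells and a reference inhibitor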
# Target sequence (P00352 whole entry, looked up): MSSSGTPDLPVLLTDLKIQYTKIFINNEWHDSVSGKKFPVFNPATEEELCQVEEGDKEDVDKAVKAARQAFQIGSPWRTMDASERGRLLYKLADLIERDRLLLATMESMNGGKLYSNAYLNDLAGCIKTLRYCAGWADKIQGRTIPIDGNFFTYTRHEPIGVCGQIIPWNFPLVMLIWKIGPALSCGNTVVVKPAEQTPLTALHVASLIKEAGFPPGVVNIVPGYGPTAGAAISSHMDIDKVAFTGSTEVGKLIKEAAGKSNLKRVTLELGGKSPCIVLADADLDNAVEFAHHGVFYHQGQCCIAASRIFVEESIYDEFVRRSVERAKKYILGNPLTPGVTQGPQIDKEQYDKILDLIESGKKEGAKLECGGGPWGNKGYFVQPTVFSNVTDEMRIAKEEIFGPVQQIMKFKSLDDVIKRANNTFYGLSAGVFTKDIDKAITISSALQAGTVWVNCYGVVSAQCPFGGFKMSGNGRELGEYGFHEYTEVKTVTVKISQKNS
# HPGD inh = blocks human HPGD enzyme activity | purified HPGD, NADH fluorescence kinetic, PGE2 substrate | hit rate 4.3% among 150,000 | Potency, µM, for the others: at the highest dose activity change, negative = inhibition, usual class: inhibitors | AID 894; also: potency is read from the fitted curve at half-maximal effect
# Target sequence (P15428 whole entry, looked up): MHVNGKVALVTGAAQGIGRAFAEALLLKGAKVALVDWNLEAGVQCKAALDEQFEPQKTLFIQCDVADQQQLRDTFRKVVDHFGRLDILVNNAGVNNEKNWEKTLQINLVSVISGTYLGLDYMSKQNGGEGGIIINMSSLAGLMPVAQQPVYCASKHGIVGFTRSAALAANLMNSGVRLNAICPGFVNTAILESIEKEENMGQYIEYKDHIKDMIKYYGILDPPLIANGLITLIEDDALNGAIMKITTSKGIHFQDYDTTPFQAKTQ
#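 NADH formation kinetics: reaction with 30 uM PGE2 and 1 mM NAD+ (final), 20 nM enzyme, Tris-HCl pH 8 with Tween 20, after 15 min compound preincubation at room temperature. Fluorescence change, last versus first of five reads.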
# PNC inhibitor = inhibitors of perinucleolar compartment assembly. PC3M PTB-GFP, PNC prevalence imaging, 16 h; active compounds read low. activity change (PNC), negative = inhibition, % at 10 µM. hit rate 3.1% among 140,000. AID 2417;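 active = readout at or below -70, meaning at least 70% loss of cells showing the perinucleolar compartment, a nuclear body marking cancer cells; inconclusive = readout between -30 and a set limit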;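 also: plate controls were DMSO wells for no effect and camptothecin positive control wells for full effect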
#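 Read-out is percentage of cells bearing a perinucleolar compartment, from automated 20x imaging of fixed, Hoechst-stained PC3M PTB-GFP cells. Cells were seeded 4 h, then exposed 16 h to compound (23 nl of library stock) in duplicate plates.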
# ALOX12 inhib = inhibitors of human 12-lipoxygenase (ALOX12) | P18054 | purified 12-hLO, xylenol orange hydroperoxide absorbance | Potency, µM (titrated, usually from 57.1 µM), inactives show at the top dose activity change, negative = inhibition, hits mostly inhibitors | hit rate 0.12% among 150,000 | AID 1452; active = well fitted inhibition curve with a large enough effect; inconclusive = small, poorly fitted or top-dose-only effect; also: potency is read from the fitted curve at half-maximal effect; nearly all actives have a fitted effect of over 55% in size
#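 Purified human 12hLO (150 nM), preincubated 15 min with compound, then 40 uM arachidonic acid for 30 min, room temperature, Hepes pH 7.0 with 0.01% Triton X-100. Hydroperoxide detected by ferrous iron/xylenol orange; 573/405 nm absorbance ratio gives reaction progress.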
# Starred values were filed as active, the others as inactive; ? = inconclusive; · = no result given; [ ] = dose if it differs, or a comment. An excerpt weighted towards active compounds, which were near 10% of everything screened. Unless noted, calls follow the shape of the dose curve; as a rule, active = well fitted inhibition curve with a large enough effect (not every such curve was filed as active); inconclusive = small, poorly fitted or top-dose-only effect, or another doubt; inactive = no such curve, though single readings can be large or run the other way. Unless noted, % is scaled to controls: 0 for no effect and ±100 for the full control effect.
SMILES,LMNA splice mod,ALDH1A1 inh,HPGD inh,PNC inhibitor,ALOX12 inhib
CC(=O)Nc1ccc(C2=NN(Cc3nnc(-c4ccccc4)o3)C(=O)SC2)cc1,?,-10.0%,5.01µM*,-15.1,2.4%
CC(C)N=c1scc(-c2ccco2)n1/N=C/c1ccc(O)c(O)c1,?,-4.4%,31.6µM*,11.3,?
S=c1[nH]nc(COc2ccc3c(c2)OCO3)n1-c1ccccc1,-1.4%,14.1µM*,25.1µM*,?,?
Cc1nnc(SC2CC(=O)N(c3ccccc3)C2=O)s1 (centres undefined),2.9%,0.708µM*,12.6µM*,-23.2,-2.3%
CCOc1ccc(S(=O)(=O)NCCCN2CCCC2=O)cc1,1.6%[46 µM],-10.2%,·,·,·
COc1ccc(S(=O)(=O)NC(CC(=O)NCc2ccco2)C(C)C)cc1 (centres undefined),-6.2%,4.9%,0.7%,?,5.8%
Cc1cccc(CSc2nc3c(c(=O)[nH]2)CCCC3)c1,-1.6%,10.5%,7.94µM*,84.6,1.5%
Cc1cc(C)cc(OCCSc2nc3ccc(NC(=O)COc4ccccc4)cc3s2)c1,-0.6%[46 µM],·,·,·,·
O=C(NCc1ccc2c(c1)OCO2)c1ccc(CSCc2cccc(Cl)c2)o1,?,-5.7%,-22.9%,-25.3,-6.9%
N#Cc1cccc(NC(=O)N2CCC(c3nc4c(nnn4Cc4cccc(Cl)c4)c(=O)[nH]3)CC2)c1,14.5%,-2.2%,10µM*,16.1,-3.4%
CCOC(=O)c1c(NC(=O)c2c(-c3ccccc3)noc2C)sc(C)c1-c1ccccc1,?,?,?,-103.1*,-3.6%
O=C(CSc1nnnn1Cc1ccccc1)NCCc1ccccc1,2.8%,?,-4.6%,43.9,-0.9%
O=C(CSc1ccc(Cl)cc1)c1ccco1,?,12.6µM*,25.1µM*,-12.5,?
CCN1CCN(Cc2nc3cc(NC(=O)c4cc(OC)c(OC)c(OC)c4)ccc3n2CC)CC1,-14.3%[46 µM],·,·,·,·
NS(=O)(=O)c1cccc(NC(=O)CN2CCc3ccccc32)c1,?,7.94µM*,·,·,·
CC1(C)CC(=O)C2=C(C1)OC(c1cccs1)C(C#N)=C2N (centres undefined),12.4%,11.2µM*,-15.6%,-2.5,-6.3%
Cc1ccc(C(CC(=O)N2CCOCC2)c2ccco2)cc1 (centres undefined),-8.7%,?,20µM*,13.6,-0.5%
COc1cc(Cl)c(NC(=O)c2cc(S(=O)(=O)N3CCCCC3)c[nH]2)c(OC)c1,19.8%[46 µM],·,·,·,·
CN1CCN(C(=S)c2ccc(N(C)C)cc2)CC1,-6.8%,28.2µM*,15.8µM*,15.4,-3.7%
C/C(CCS(=O)(=O)c1ccccc1)=N/O,-9.6%[9.22 µM],-8.3%,·,·,·
COc1ccc(C2Sc3nncn3N2Cc2ccc(C#N)cc2)cc1 (centres undefined),7.8%,10µM*,-7.0%,15.3,2.4%
COc1ccc(CNc2cc(NCCCO)c([N+](=O)[O-])c3nonc23)cc1,·,10µM*,·,·,·
COc1c(O)cc2c(-c3ccccc3)cc(=O)oc2c1OC,-5.8%,?,-25.3%,·,-4.5%
Cc1ccccc1OCC(=O)Nc1ccc(S(=O)(=O)N(Cc2ccccc2)c2ccccc2)cc1,9.4%[46 µM],·,·,·,·
S=C(Nc1ccc(Cl)cc1)Nc1ccc2cn[nH]c2c1,-5.2%[46 µM],25.1µM*,·,·,·
SMILES,LMNA splice mod,ALDH1A1 inh,HPGD inh,PNC inhibitor,ALOX12 inhib
Cc1ccc(NC(=O)C(=O)NCC(c2ccc3c(c2)OCO3)N2CCN(C)CC2)c(C)c1 (centres undefined),10.1%[46 µM],·,·,·,·
COc1cc(OC)cc(C(=O)Nc2c(F)cccc2F)c1,-8.1%,?,-8.8%,-118.9*,-5.0%
CCOc1ccc(CCNc2ncnc3onc(-c4ccc(Cl)cc4)c23)cc1,4.8%[46 µM],·,·,·,·
O=C(OCC#CCSc1nnc(-c2ccccc2)o1)c1cccs1,5.0%,20µM*,15.8µM*,24.6,13.9%
COC(=O)CC1Oc2cc3oc4c(c3cc2O1)C(=O)CC(C)(C)C4 (centres undefined),·,10µM*,25.1µM*,·,-0.7%
Cc1cc2nc(-c3ccc(Cl)cc3)cc(C(F)(F)F)n2n1,11.4%[46 µM],·,·,·,·
CCC(CC)C(=O)Nc1ccc(Sc2ccc([N+](=O)[O-])cc2)cc1,?,1.12µM*,·,?,-14.7%
CC(=O)Nc1ccn(-c2ccccc2)n1,2.8%,4.0%,-13.6%,-118.9*,5.3%
CC1CCN(C(=O)CSc2nc3ccccc3s2)CC1,0.9%,?,14.1µM*,12.4,-12.4%
CCCN(CCC)S(=O)(=O)c1ccc(C(=O)NCc2n[nH]c(=S)n2-c2ccc(Cl)c(Cl)c2)cc1,0.1%[46 µM],-9.6%,·,·,·
Cc1sc(NC(=S)NC(=O)CCc2ccccc2)c(C(N)=O)c1C,-17.6%,?,-14.6%,-121.5*,-6.7%
O=C(CSc1nc2cc(Cl)ccc2s1)N1CCCc2ccccc21,-6.2%,8.91µM*,?,21.9,3.6%
COC(=O)c1c(NC(=S)Nc2cc(OC)c(Cl)cc2OC)sc2c1CCCCC2,?,6.31µM*,?,?,-2.6%
Cc1ccccc1NC(=O)c1csc2c1CCCC2,?,?,15.8µM*,21.9,16.9%
CCOC(=O)c1sc(NC(=O)c2cc(-c3ccccc3C)nc3ccccc23)c(C#N)c1C,?,8.91µM*,15.8µM*,?,-3.9%
Cc1cc(C(=O)COc2ccc(C#N)cc2)c(C)n1-c1ccc2c(c1)OCO2,?,5.2%,-4.3%,-13.8,-1.4%
Cc1cc2c(=O)c(C(=O)c3ccncc3)cn(CC(=O)Nc3cccc(C)c3C)c2cc1C,-15.0%[46 µM],·,·,·,·
O=C(CN(C(=O)CCC(=O)Nc1nccs1)C1CCCC1)NCc1ccc2c(c1)OCO2,-3.6%[46 µM],2.0%,·,·,·
Cc1cccc(C)c1Nc1oc(-c2ccccc2)nc1-c1ccccc1,·,4.6%,-15.0%,·,4.3%
COc1cc(OC)cc(-c2nnc(SCC(=O)N(C(C)C)C(C)C)o2)c1,2.5%,10.8%,-9.3%,?,2.2%
Cc1ccc(S(=O)(=O)N2CCCN(S(=O)(=O)c3ccc(C)c(C)c3)CC2)cc1C,-9.1%,?,-1.5%,17.2,2.9%
CCOC(=O)CSC1=NC(=O)/C(=C\c2ccc(Cl)cc2)S1,?,20µM*,2.24µM*,-19.3,-26.8%
C/C(=N\OCC(=O)N/N=C/c1ccccc1)c1cccs1,2.8%,10.6%,0.9%,2.3,-4.1%
O=C(COC(=O)c1ccc(S(=O)(=O)NCc2ccco2)cc1)Nc1ccccc1OC(F)F,-14.5%,2.0%,-18.9%,-101.4*,-8.1%
CCCC(=O)Nc1ccc(Sc2ccc([N+](=O)[O-])cc2)cc1,?,-14.8%,17.8µM*,13.3,-5.4%
CN(C)C(=O)N1CCCC(C(=O)NCc2ccccc2)C1 (centres undefined),-9.4%,7.1%,-6.2%,-90.9*,3.2%
COCCNC(=O)NC(=O)CN1CCN(C(c2ccccc2)c2ccccc2)CC1,·,-2.0%,·,·,·

# Source: PubChem (National Center for Advancing Translational Sciences (NCATS))
